Several values for one entry are separate records, joined by “and”; a condition that tells them apart may be missing. Equal values may be shown once. Compounds without any hit were thinned out: in the full panel of roughly 83,000, 20% have a hit.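 Compound tested at a single concentration for 48 hours in 96-well plates; a percent growth value below 10 was scored as active.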 Activity calls are given as the source filed them.
Assays:
Assay in all cases: NCI-60 one-dose screen, 48 h (100 = growth as untreated, 0 = no growth, -100 = all killed)
Settings in all cases: 10 µM unless noted
HCT-15 colon = system: HCT-15 colon
HT29 colon = system: HT29 colon
SNB-75 CNS = system: SNB-75 CNS
SNB-19 CNS = system: SNB-19 CNS
U251 CNS = system: U251 CNS
PC-3 prostate = system: PC-3 prostate
SK-MEL-5 melanoma = system: SK-MEL-5 melanoma
UACC-62 melanoma = system: UACC-62 melanoma
LOX IMVI melanoma = system: LOX IMVI melanoma
SK-MEL-28 melanoma = system: SK-MEL-28 melanoma

Measured: growth

COc1cc(NS(=O)(=O)C(C)C)cc(-c2cc(-c3ccc(N4CCNCC4)cc3)cnc2N)c1
inactive: HCT-15 colon 112% | HT29 colon 31.9% | SNB-75 CNS 53.7% | SNB-19 CNS 94.2% | U251 CNS 77.1% | PC-3 prostate 72% | SK-MEL-5 melanoma 102% | UACC-62 melanoma 110% | LOX IMVI melanoma 67.3% | SK-MEL-28 melanoma 107%

O=C(/C=C/c1ccccc1)c1cccs1
inactive: HCT-15 colon 95.1% and 95.5% | HT29 colon 99.8% and 90.7% | SNB-75 CNS 102% and 97.3% | SNB-19 CNS 93.6% and 104% | U251 CNS 80.8% and 85.9% | PC-3 prostate 90.8% and 103% | SK-MEL-5 melanoma 101% and 100% | UACC-62 melanoma 92.9% and 99.6% | LOX IMVI melanoma 82.1% and 64.5% | SK-MEL-28 melanoma 111% and 105%

Cc1ccc(/C=C(\C#N)c2cc3ccccc3[nH]2)cc1
inactive: HCT-15 colon 27.1% | HT29 colon 13% | SNB-75 CNS 54.1% | SNB-19 CNS 55.4% | U251 CNS 38% | PC-3 prostate 71.1% | SK-MEL-5 melanoma 52% | UACC-62 melanoma 22.7% | LOX IMVI melanoma 43.4% | SK-MEL-28 melanoma 72.1%

O=C(CN1C(=O)S/C(=C\C(Cl)=C\c2ccccc2)C1=O)NCCCn1ccnc1
inactive: HT29 colon 10.5% | SNB-75 CNS 32% | SNB-19 CNS 57.5% | U251 CNS 45.6% | PC-3 prostate 45.8% | SK-MEL-5 melanoma 64.1% | UACC-62 melanoma 18.8% | SK-MEL-28 melanoma 12.4%
active: HCT-15 colon 1.15% | LOX IMVI melanoma -52.3%

COc1ccc(Nc2nn3c(SCC(=O)c4ccc(C)cc4)nnc3s2)cc1
inactive: HCT-15 colon 105% | HT29 colon 105% | SNB-75 CNS 95.7% | SNB-19 CNS 98.8% | U251 CNS 106% | PC-3 prostate 85.5% | SK-MEL-5 melanoma 95.4% | UACC-62 melanoma 83.7% | LOX IMVI melanoma 95.9% | SK-MEL-28 melanoma 109%

O=C1C(=C(O)c2ccccc2)C(=O)c2ccccc21
inactive: HCT-15 colon 102% | HT29 colon 109% | SNB-75 CNS 76.5% | SNB-19 CNS 98.1% | U251 CNS 109% | PC-3 prostate 94.5% | SK-MEL-5 melanoma 107% | UACC-62 melanoma 96% | LOX IMVI melanoma 99% | SK-MEL-28 melanoma 105%

Cc1cc(N2CCCCC2)nc(NCc2cc(Nc3ccnc4cc(Cl)ccc34)ccc2F)n1
active: HCT-15 colon -55.1% | HT29 colon -58.4% | SNB-75 CNS -37.1% | U251 CNS -90.9% | SK-MEL-5 melanoma -96.3% | UACC-62 melanoma -80.7% | LOX IMVI melanoma -79.2% | SK-MEL-28 melanoma -73.8%
inactive: SNB-19 CNS 40.9% | PC-3 prostate 17.4%

OCCN1CCN(CC/C=C2\c3ccccc3Sc3ccc(Cl)cc32)CC1
inactive: SNB-75 CNS 60.2% and 133% | SNB-19 CNS 58.4% and 72.6% | U251 CNS 27.6% and 28.6% | PC-3 prostate 33.6% and 39.2%
active: HCT-15 colon -38.8% and 8.86% | HT29 colon -41.8% and -43.3% | SK-MEL-5 melanoma -83.5% and -91.7% | UACC-62 melanoma -93.8% and -68.5% | LOX IMVI melanoma -30.2% and 1.96% | SK-MEL-28 melanoma -100% and -78.1%

COc1ccc(Cn2cc(C(=O)Nc3cccnc3Nc3ccccc3)nn2)cc1
inactive: HCT-15 colon 94.8% | HT29 colon 106% | SNB-75 CNS 89.2% | SNB-19 CNS 93.3% | U251 CNS 99.5% | PC-3 prostate 91% | SK-MEL-5 melanoma 90.2% | UACC-62 melanoma 83.2% | LOX IMVI melanoma 92% | SK-MEL-28 melanoma 113%

CCCCCCCCN(CCCCCCCC)CC(O)c1cc(Cl)ccc1OC (stereo not given)
inactive: HCT-15 colon 61.8% | HT29 colon 38.7% | SNB-75 CNS 76.5% | SNB-19 CNS 91.2% | U251 CNS 78.6% | PC-3 prostate 71.9% | SK-MEL-5 melanoma 56% | UACC-62 melanoma 64.6% | LOX IMVI melanoma 13.1% | SK-MEL-28 melanoma 80.5%

COc1ccc(N2CCN(S(=O)(=O)c3oc(-c4ccccc4)nc3C#N)CC2)cc1
inactive: HT29 colon 50.6% | SNB-75 CNS 93.4% | SNB-19 CNS 92.2% | U251 CNS 88.2% | PC-3 prostate 92% | SK-MEL-5 melanoma 81.2% | UACC-62 melanoma 85.5% | SK-MEL-28 melanoma 98.6%
active: HCT-15 colon 9.51% | LOX IMVI melanoma 4.64%

Nc1[nH]nc(Nc2ccccc2)c1-c1nc2ccccc2s1
active: LOX IMVI melanoma -79.1%
inactive: HCT-15 colon 11.1% | HT29 colon 58.5% | SNB-75 CNS 44.2% | SNB-19 CNS 34% | U251 CNS 22% | PC-3 prostate 14.9% | SK-MEL-5 melanoma 57.6% | UACC-62 melanoma 27.2% | SK-MEL-28 melanoma 35.4%

Cn1c(=O)c2c(nc(Nc3cc(=O)[nH]c(=O)[nH]3)n2Cc2ccccc2)n(C)c1=O
active: HT29 colon -4.46% | SNB-75 CNS -21%
inactive: HCT-15 colon 98.3% | SNB-19 CNS 96.9% | U251 CNS 12.2% | PC-3 prostate 92.2% | SK-MEL-5 melanoma 98.1% | UACC-62 melanoma 88.3% | LOX IMVI melanoma 92.3% | SK-MEL-28 melanoma 101%

CC/C=C\C/C=C\C[C@H](O)C/C=C1/C(=O)C=C[C@@H]1C/C=C\CCCC(=O)OC
inactive: SNB-75 CNS 53.3% | SNB-19 CNS 20.2%
active: HCT-15 colon -25.8% | HT29 colon -25.4% | U251 CNS -73.3% | PC-3 prostate -36.6% | SK-MEL-5 melanoma -94.9% | UACC-62 melanoma -56% | LOX IMVI melanoma -80.5% | SK-MEL-28 melanoma -38%

N#C/C(=N\Nc1ccc(Cl)cc1)C(=O)Nc1cc(-c2ccccc2)nn1-c1ccccc1
inactive: HT29 colon 34.1% | SNB-75 CNS 62.1% | SNB-19 CNS 30.4% | U251 CNS 23.1% | LOX IMVI melanoma 73.5% | SK-MEL-28 melanoma 38.6%
active: HCT-15 colon 9.38% | PC-3 prostate 6.71% | SK-MEL-5 melanoma -31% | UACC-62 melanoma 3.27%

COC(=O)c1nc(-c2ccc(C)cc2)oc1Sc1ccc(C)cc1
inactive: HCT-15 colon 86.8% | HT29 colon 102% | SNB-75 CNS 79.3% | SNB-19 CNS 101% | U251 CNS 94.3% | PC-3 prostate 78.4% | SK-MEL-5 melanoma 105% | UACC-62 melanoma 76.9% | LOX IMVI melanoma 93.5% | SK-MEL-28 melanoma 106%

COc1ccc(NC(=O)Nc2ccccc2CNc2nc(Nc3ccc(OCCN4CCCC4)cc3)ncc2Cl)cc1
active: HCT-15 colon 5.09% | HT29 colon 3.08% | SNB-75 CNS -47.8% | U251 CNS -15.2% | SK-MEL-5 melanoma -40.6% | UACC-62 melanoma -53.4% | LOX IMVI melanoma -99% | SK-MEL-28 melanoma -77.7%
inactive: SNB-19 CNS 33.9% | PC-3 prostate 23.3%

COCCn1cc(-c2csc(-c3cn(C)c4ccc(F)cc34)n2)c2cccnc21
inactive: HCT-15 colon 27.9% | HT29 colon 35.5% | SNB-75 CNS 76.4% | SNB-19 CNS 82.6% | U251 CNS 65.5% | PC-3 prostate 46.5% | SK-MEL-5 melanoma 72.7% | UACC-62 melanoma 79.9% | LOX IMVI melanoma 25.8% | SK-MEL-28 melanoma 79.8%

Clc1ccc2c(c1)N(c1ncnc3ccc(-c4cnc5[nH]ccc5c4)cc13)CC2
active: HT29 colon 3.75% | SNB-75 CNS 3.69%
inactive: HCT-15 colon 14.4% | SNB-19 CNS 38.3% | U251 CNS 41.3% | PC-3 prostate 28.2% | SK-MEL-5 melanoma 32.7% | UACC-62 melanoma 29.3% | LOX IMVI melanoma 13.4% | SK-MEL-28 melanoma 36%

Clc1ccc(/C=N\N2CCCCCC2)cc1
inactive: HCT-15 colon 95.7% and 92.9% | HT29 colon 101% and 84.9% | SNB-75 CNS 100% and 110% | SNB-19 CNS 96.4% and 109% | U251 CNS 92.3% and 98.5% | PC-3 prostate 105% | SK-MEL-5 melanoma 98.2% and 106% | UACC-62 melanoma 92.1% and 104% | LOX IMVI melanoma 102% | SK-MEL-28 melanoma 104% and 107%

O=c1oc2c(Br)cc(Br)cc2cc1-c1cc(-c2ccc(-c3cc(-c4cc5cc(Br)cc(Br)c5oc4=O)nc(-c4cc5cc(Br)cc(Br)c5oc4=O)c3)cc2)cc(-c2cc3cc(Br)cc(Br)c3oc2=O)n1
inactive: HCT-15 colon 111% | HT29 colon 90.8% | SNB-75 CNS 105% | SNB-19 CNS 101% | U251 CNS 107% | PC-3 prostate 97.5% | SK-MEL-5 melanoma 108% | UACC-62 melanoma 102% | LOX IMVI melanoma 99.5% | SK-MEL-28 melanoma 112%

COc1cc(-c2nn(-c3cccc(NC(=O)CCN4CCN(C)CC4)c3)cc2-c2ccncc2)ccc1Cl
inactive: HCT-15 colon 21.2% | SNB-19 CNS 44% | U251 CNS 21.5% | PC-3 prostate 14% | UACC-62 melanoma 28.2% | SK-MEL-28 melanoma 16.9%
active: HT29 colon -17.4% | SNB-75 CNS -5.41% | SK-MEL-5 melanoma 8.48% | LOX IMVI melanoma -16%

COc1cc2nc3cc([N+](=O)[O-])ccc3c(NCCNCC(C)(C)O)c2cc1OC
inactive: HCT-15 colon 17%
active: HT29 colon -11.7% | SNB-75 CNS -55.7% | SNB-19 CNS -10.5% | U251 CNS -23.6% | PC-3 prostate -35.6% | SK-MEL-5 melanoma -71.3% | UACC-62 melanoma -48.6% | LOX IMVI melanoma -40.9% | SK-MEL-28 melanoma -25.7%

— PubChem BioAssay (NCI)
